Source: PubChem BioAssay (National Center for Advancing Translational Sciences (NCATS))
The full list was thinned out, with hits kept by preference.
MARV entry inh: inhibitors of Marburg virus binding or cell entry; Marburg virus pseudotyped entry inhibition, cell reporter; Potency, µM (highest dose often 37.8 µM), for the others: at the top dose activity change, negative = inhibition, most hits filed as inhibitors; hit rate 1.8% among 300,000; AID 540276; calls by dose curve; tested in HEK293 cells; note: potency is the fitted concentration of half-maximal effect; % is set by controls: 0 for no effect and ±100 for the full control effect
CHX counter: counter-screen for Shiga toxin inhibitors: cycloheximide protein synthesis inhibition | hit rate 12% among 300,000 | max response, % | AID 2314 | cell reporter, cycloheximide protein synthesis inhibition counterscreen; in the data active = max response mostly above about 13%, no sharp cut-off; inactive = mostly below about 14%; note: read at 38.3 µM for the half of the compounds with a filed dose; 0% is about no effect
Vaccinia Venus: inhibitors of vaccinia virus (Venus reporter). hit rate 0.46% among 330,000. Potency, µM (series often up to 36.5 µM), without a hit: at the top dose activity change, negative = inhibition, usual class: inhibitors. Vaccinia virus Venus reporter expression, fluorescence. AID 720580; calls by dose curve; tested in A549 cells; note: potency is the fitted concentration of half-maximal effect; % is set by controls: 0 for no effect and ±100 for the full control effect; nearly all actives have a fitted effect of over 30% in size
Shiga toxin inh: inhibitors of Shiga toxin in Vero cells | Vero cells, Shiga toxin protein synthesis inhibition reporter | inhibition, % at 38.7 µM | AID 2315 | hit rate 9.2% among 290,000; in the data active = inhibition mostly above about 28%, no sharp cut-off; inactive = mostly below about 43%; note: 0% is about no effect
LASV entry inh: Lassa virus entry inhibition; Lassa virus pseudotype entry inhibition, cell reporter; Potency, µM (series often up to 37.9 µM), for inactives: at the top dose activity change, negative = inhibition, usual class: inhibitors; hit rate 1.2% among 300,000; AID 540256; calls by dose curve; tested in HEK293 cells; note: potency is the fitted concentration of half-maximal effect; % is set by controls: 0 for no effect and ±100 for the full control effect; nearly all actives have a fitted effect of over 50% in size
Vaccinia mCherry: inhibitors of vaccinia virus infection (mCherry reporter signal) | Vaccinia virus mCherry reporter infection, fluorescence | Potency, µM (highest dose often 36.5 µM), without a hit: at the highest dose activity change, negative = inhibition, usual class: inhibitors | hit rate 0.63% among 310,000 | AID 720579; calls by dose curve; tested in A549 cells; note: potency is the fitted concentration of half-maximal effect; % is set by controls: 0 for no effect and ±100 for the full control effect; nearly all actives have a fitted effect of over 35% in size
* marks the source's active call; other numbers are inactive results; i = inactive; ? = inconclusive; . = no result shown; + = active, no number; [ ] = dose if it differs, or a comment.

SMILES	MARV entry inh	CHX counter	Vaccinia Venus	Shiga toxin inh	LASV entry inh	Vaccinia mCherry
CCOc1ccc(/C=C(\C#N)C(=O)Nc2sc3c(c2C(=O)OC)CCC3)cc1OC	.	.	8%	.	2%[46.1 µM]	-8%
COC(=O)c1cc(S(=O)(=O)N2CCN(c3ccc(C(C)=O)cc3)CC2)c[nH]1	.	-1	.	14	.	.
Cc1ccc(C)c(N2CCN(C(=O)Cn3cnc4nc5c(cc4c3=O)CCCC5)CC2)c1	.	.	-30%	.	?	-26%
O=C(Nc1ccc(C(F)(F)F)cc1)c1ccccc1Br	12%[46.1 µM]	49*	8%	108*	13%	-6%
CCCN1C(=O)C(C#N)C(C)=CC1C (stereo not given)	-4%	.	.	.	.	.
Cc1ccc(O)c(-c2n[nH]c3c2C(c2ccccc2F)N(Cc2ccco2)C3=O)c1 (stereo not given)	?	.	-13%	.	?	-11%
O=C(NNC(=O)c1cccc2ccccc12)c1ccc(F)cc1	?	.	-21%	.	19%	i
Cc1cc(-n2nnc3ccccc32)nc2ccccc12	9%	15*	.	11	17%	.
Cc1sc2ncnc(N3CCC(C(=O)Nc4ccc(Cl)cc4Cl)CC3)c2c1C	-8%	.	-19%	.	4%	-1%
O=C(c1cc(-c2ccccc2)nc2ccccc12)N1CCCC1	?	-6	-4%	1	15%[46.1 µM]	1%
Cc1ccc(C(=O)Cc2nc3ccccc3[nH]2)cc1	18%[46.1 µM]	36*	-13%	65*	.	-16%
O=C(COc1ccc2ccccc2c1)Nc1nccs1	?	42*	8%	52*	?	-11%
CCc1cc(C(=O)Cc2nc3ccccc3s2)c(O)cc1OCC(=O)O	7%	-2	17%	-2	17%	-3%
O=C(N/N=C/c1cn(-c2ccccc2)nc1-c1ccc2c(c1)OCCO2)c1ccncc1	13%[46.1 µM]	29*	-5%	50*	-14%	?
CCN(CC(=O)NCc1ccc(Cl)cc1)Cc1cc(=O)n2ccsc2n1	-7%[46.1 µM]	2	-14%	9	.	-15%
C/C(=N\NC(=O)c1ccc([N+](=O)[O-])cc1)c1cccc([N+](=O)[O-])c1	-20%[46.1 µM]	11	-10%	3	-6%[46.1 µM]	i
CN(C)c1cccc(C(=O)Nc2ccc3nc4n(c(=O)c3c2)CCCCC4)c1	.	24*	-24%	53*	.	i
CSc1nc2ccc(NS(=O)(=O)c3ccc([N+](=O)[O-])cc3)cc2s1	4%[14.2 µM]	-3	4%	4	3%	-15%
Cn1ncc([N+](=O)[O-])c1C(=O)Nc1ccc(C2CCCCC2)cc1	?	26*	-7%	59	8%[46.1 µM]	-21%
CCOC(=O)c1c(C)oc2c1c(CN1CCN(C(=O)OCC)CC1)c(O)c1ccccc12	-1%	71*	-17%	104*	16%	-17%
NC(=O)N/N=C/c1ccc2cccc(OCc3ccccc3)c2n1	-8%[46.1 µM]	2	-11%	20	-25%	?
Cc1ccc(C(=O)N/N=C/C=C/c2ccccc2)cc1	-7%[46.1 µM]	25*	-7%	49	-7%[46.1 µM]	i
Cc1cc(C)c(C(=O)CSc2nc(C)cc(C)c2C(N)=O)c(C)c1	-20%	-3	-21%	-9	?	-25%
Cc1ccc(NC(=O)c2nnn(Cc3ccccc3)c2N)cc1C	?	.	-9%	.	-1%[46.1 µM]	5%
O=C(Nc1cc2c(cc1Br)OCCCO2)c1ccccc1	?	78*	-29%	123*	1%	i
SMILES	MARV entry inh	CHX counter	Vaccinia Venus	Shiga toxin inh	LASV entry inh	Vaccinia mCherry
NS(=O)(=O)c1ccc(CCNc2ccccc2[N+](=O)[O-])cc1	?	36*	-9%	77*	10%[46.1 µM]	-6%
Cc1ccsc1/C=N/NC(=O)c1ccco1	?	24*	-5%	46*	9%	-2%
CN(C)c1ccc(/C=C/c2ccnc3ccc(-c4ccccc4)cc23)cc1	.	.	35%	.	.	37%
CC(C)(C)Nc1nc(Cl)nc(NC2CCCCC2)n1	-27%	6	-9%	2	-3%	-6%
O=C(Nc1ccc(F)cc1F)c1cc2ccccc2oc1=O	.	20*	.	53*	.	.
Cc1ccccc1Cn1c(=O)n(Cc2ccc3c(c2)OCO3)c(=O)c2oc3ccccc3c21	.	.	-6%	.	8%[46.1 µM]	-8%
Cc1ccc(Nc2ncc3c(n2)CC(C)(C)CC3=O)cc1	.	34*	.	118*	.	.
C=CCNC(=O)C1CC(=O)N(c2ccc(OCC(=O)Nc3ccccc3)cc2)C1 (stereo not given)	29%	30*	-7%	48*	-10%	-9%
COc1cc(/C=C2/C(=N)N3C(SC)=NSC3=NC2=O)ccc1OC(=O)c1ccco1	?	29*	4%	84	?	-14%
COC(=O)c1ccc(NC(=O)C(c2ccccc2)N2Cc3ccccc3C2=O)cc1 (stereo not given)	.	.	-13%	.	0%[46.1 µM]	-4%
COCCNC(=O)C(=O)Nc1cccc(Br)c1	21%	23*	-8%	40	18%	-6%
Brc1c(CSc2nc3ccccc3s2)nc2ncccn12	?	23*	-10%	43	11%	-23%
CS(=O)(=O)Cc1ccc(C(=O)Nc2cccc(-c3nc4ccccc4[nH]3)c2)cc1	11%	5	-11%	17	16%	-11%
O=C(O)c1cc(-c2ccc(-c3ccc(F)cc3)o2)nc2ccccc12	.	37	.	30*	.	.
COc1cc(NC(=O)Cn2ncc3c([nH]c4ccc(C)cc43)c2=O)cc(OC)c1OC	.	.	-8%	.	16%[46.1 µM]	-8%
CNCCC=C1c2ccccc2CCc2ccccc21	7.1µM*	-3	?	-3	21µM*	-6%
C/C(=N\NC(=O)c1cccc([N+](=O)[O-])c1)c1ccco1	5%[46.1 µM]	15*	-10%	50*	14%	i
CC(=O)Nc1ccc(C2=NN(Cc3nnc(-c4ccccc4)o3)C(=O)SC2)cc1	26%	21	-11%	16*	?	-8%
O=C(NCc1ccccc1)C1Cc2ccccc2CN1C(=O)c1ccco1 (stereo not given)	-17%[46.1 µM]	-3	-3%	6	-5%[46.1 µM]	i
O=C(CSCc1ccco1)c1ccc(Cl)s1	-4%	25*	.	108*	.	.
CCNC(=S)Nc1ccc(-c2nc3ccccc3[nH]2)cc1	?	40*	-22%	103*	?	-19%
N#C/C(=C/c1ccc([N+](=O)[O-])cc1)C(=O)Nc1ccccc1O	?	62*	-16%	74*	14%	-17%
COc1ccc2c(CC(=O)Nc3nccs3)coc2c1	?	31*	2%	77*	0%	-5%
COc1ccc(Nc2sc(C(=O)c3ccc(Cl)cc3)c(N)c2C(=O)Nc2ccccc2OC)cc1	?	-1	.	-18	-28%	.
Nc1nc2ccc(OC(F)(F)F)cc2s1	1%	59*	-21%	67*	?	-12%
COc1ccc(Cl)cc1NC(=O)c1nc(S(C)(=O)=O)ncc1N(Cc1ccc(C)cc1)Cc1ccco1	7%[46.1 µM]	.	-17%	.	15%[46.1 µM]	0%
COc1ccc(C(=O)/C=C/NCc2ccc(C)cc2)cc1	-3%	.	-22%	.	?	-2%
O=C(NNC(=O)c1ccccc1O)c1ccco1	?	27*	9%	97*	26%[46.1 µM]	-6%
COc1cc(/C=N/OCC(=O)NC2CCCCC2C)ccc1OCc1ccc(Cl)cc1 (stereo not given)	?	56*	-22%	150*	?	0%
CCc1ccccc1NC(=O)c1cc2sccc2n1C	.	49*	-7%	42*	.	-11%
